Binding signal data for 28 sequences are collected here from article PMC7862700, “An all-to-all approach to the identification of sequence-specific readers for epigenetic DNA modifications on cytosine”.

Chain of ETV1 (P50549 whole entry): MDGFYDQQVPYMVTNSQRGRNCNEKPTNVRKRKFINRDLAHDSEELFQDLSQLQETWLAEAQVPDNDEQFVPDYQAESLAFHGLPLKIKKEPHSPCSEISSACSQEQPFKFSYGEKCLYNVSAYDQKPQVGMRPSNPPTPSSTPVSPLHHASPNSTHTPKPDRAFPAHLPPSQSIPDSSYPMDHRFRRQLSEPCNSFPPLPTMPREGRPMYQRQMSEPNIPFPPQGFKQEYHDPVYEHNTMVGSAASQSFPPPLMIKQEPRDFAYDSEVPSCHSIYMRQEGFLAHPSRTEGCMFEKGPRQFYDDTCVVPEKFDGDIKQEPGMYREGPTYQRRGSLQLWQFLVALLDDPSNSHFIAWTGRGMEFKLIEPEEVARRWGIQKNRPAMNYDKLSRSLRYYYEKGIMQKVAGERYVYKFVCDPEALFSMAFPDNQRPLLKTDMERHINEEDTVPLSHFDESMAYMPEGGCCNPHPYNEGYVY

In one assay the target is T1, ELK4 (Homo sapiens, UniProt P28324-2 1-405).
T1 sequence: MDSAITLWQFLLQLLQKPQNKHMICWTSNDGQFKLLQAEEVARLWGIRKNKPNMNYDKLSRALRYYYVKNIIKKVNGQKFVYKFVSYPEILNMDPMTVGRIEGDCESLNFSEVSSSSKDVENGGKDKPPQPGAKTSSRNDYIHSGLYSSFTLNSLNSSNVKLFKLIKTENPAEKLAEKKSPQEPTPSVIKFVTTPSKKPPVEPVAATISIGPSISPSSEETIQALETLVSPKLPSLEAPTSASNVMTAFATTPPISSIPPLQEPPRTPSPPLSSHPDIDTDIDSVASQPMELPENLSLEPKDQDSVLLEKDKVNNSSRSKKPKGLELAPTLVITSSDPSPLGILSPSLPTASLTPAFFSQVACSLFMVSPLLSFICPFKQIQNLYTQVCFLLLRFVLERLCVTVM
The experiment in a line: DAPPL (digital affinity profiling via proximity ligation, sequencing); 10 mM Tris-HCl pH 7.5, 50 mM NaCl, 1 mM DTT, 4% glycerol, room temperature, 30 min; GST-TFs on glutathione beads, 16-mer random dsDNA library, 0.1% formaldehyde crosslink after washing; high values mean tight binding. The conditions noted are these: protein: recombinant; tags: N-terminal GST; dsDNA, one strand shown. In short, it runs like this:
(§1)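 Yeast served to express human transcription factors as GST fusions, which were then captured on glutathione beads and labelled with DNA barcodes. Pooled with a tag-only sample, they were incubated with 200 nmole of a 16-mer random double-stranded DNA library for 30 min at room temperature in Tris/NaCl/DTT/glycerol buffer, washed, crosslinked with 0.1% formaldehyde, ligated by proximity, amplified by PCR and sequenced. Dividing each hexamer's read frequency for a factor by its frequency for the tag-only sample gives the binding signal.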
For GTAGCG, the binding signal was 1.01 fold enrichment (6-mer frequency, TF over GST control).
The same measure, in the same setting: next, GCGTTA: 1.02 fold enrichment (6-mer frequency, TF over GST control).
Still for that read-out and setting: next, AAGCCA: 1.02 fold enrichment (6-mer frequency, TF over GST control).

In another assay the target is T2, ETV2 (Homo sapiens, UniProt O00321 1-342).
T2 sequence: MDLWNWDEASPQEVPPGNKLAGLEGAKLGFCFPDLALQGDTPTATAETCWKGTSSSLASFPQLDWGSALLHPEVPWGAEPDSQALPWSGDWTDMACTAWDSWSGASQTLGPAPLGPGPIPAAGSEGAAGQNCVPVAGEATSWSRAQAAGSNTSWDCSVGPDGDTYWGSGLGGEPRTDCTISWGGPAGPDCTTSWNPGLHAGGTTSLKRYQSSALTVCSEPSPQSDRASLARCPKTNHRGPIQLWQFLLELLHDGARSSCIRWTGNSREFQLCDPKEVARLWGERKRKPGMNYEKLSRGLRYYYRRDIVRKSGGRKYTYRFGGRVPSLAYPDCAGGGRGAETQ
The description is as above. The conditions noted are these: protein: recombinant; tags: N-terminal GST; dsDNA, one strand shown. The gist of the method:
as §1
With ACCCGT, the binding signal was 1 fold enrichment (6-mer frequency, TF over GST control).
On the same count and under the same terms, next, GGCAGC: 1.02 fold enrichment (6-mer frequency, TF over GST control); TCAGTA: 1.03 fold enrichment (6-mer frequency, TF over GST control).
On the same count and under the same terms, next, CAAGCC: 1.06 fold enrichment (6-mer frequency, TF over GST control).
With CAGTAT, the binding signal is 1.08 fold enrichment (6-mer frequency, TF over GST control).
On the same count and under the same terms, next, GGCCTG: 1.06 fold enrichment (6-mer frequency, TF over GST control); CCATAG: 1.01 fold enrichment (6-mer frequency, TF over GST control); GCATAT: 1.02 fold enrichment (6-mer frequency, TF over GST control).
Consider GCGTCA, for which the binding signal was 1.06 fold enrichment (6-mer frequency, TF over GST control).
Still for that read-out and setting: next, TGAACG: 1.02 fold enrichment (6-mer frequency, TF over GST control); TGTTAG: 1.03 fold enrichment (6-mer frequency, TF over GST control); GTAACG: 1.08 fold enrichment (6-mer frequency, TF over GST control).
Same read-out and setting: to TGGGAC belongs 1.14 fold enrichment (6-mer frequency, TF over GST control); to GATACC, 1 fold enrichment (6-mer frequency, TF over GST control).

In a further assay the target is T3, ELF3 (Homo sapiens, UniProt P78545 1-371).
T3 sequence: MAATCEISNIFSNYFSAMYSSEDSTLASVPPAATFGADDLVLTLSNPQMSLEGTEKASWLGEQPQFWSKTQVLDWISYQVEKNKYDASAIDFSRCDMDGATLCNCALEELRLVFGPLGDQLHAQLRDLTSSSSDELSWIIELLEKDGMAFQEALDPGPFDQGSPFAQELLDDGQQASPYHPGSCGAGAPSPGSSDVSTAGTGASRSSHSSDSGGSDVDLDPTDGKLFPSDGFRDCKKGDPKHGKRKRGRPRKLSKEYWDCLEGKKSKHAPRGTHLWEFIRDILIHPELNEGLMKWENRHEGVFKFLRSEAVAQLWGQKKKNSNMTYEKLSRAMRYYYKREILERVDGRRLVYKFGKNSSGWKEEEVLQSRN
The description is as above. The conditions noted are these: protein: recombinant; tags: N-terminal GST; dsDNA, one strand shown. The gist of the method:
as §1
Regarding TCAGTA, the binding signal was 1.08 fold enrichment (6-mer frequency, TF over GST control).
Same read-out and setting: next, CAAGCC: 1.12 fold enrichment (6-mer frequency, TF over GST control); CAGTAT: 1.1 fold enrichment (6-mer frequency, TF over GST control).
With GTGCAA, the binding signal was 1.07 fold enrichment (6-mer frequency, TF over GST control).
Same read-out and setting: next, AGATGT: 1.04 fold enrichment (6-mer frequency, TF over GST control); GCCACA: 1.07 fold enrichment (6-mer frequency, TF over GST control).
Still for that read-out and setting: next, TGAACG: 1.16 fold enrichment (6-mer frequency, TF over GST control); TGTTAG: 1 fold enrichment (6-mer frequency, TF over GST control).
On to AGGTAA, for which the binding signal is 1.11 fold enrichment (6-mer frequency, TF over GST control).
Same read-out and setting: to GATACC belongs 1 fold enrichment (6-mer frequency, TF over GST control).

The target in a further assay is CRX (Homo sapiens, UniProt O43186 1-299). The assay is described as above. The conditions noted are these: protein: recombinant; tags: N-terminal GST; dsDNA, one strand shown. In short, it runs like this: as §1
Chain of CRX (O43186 whole entry): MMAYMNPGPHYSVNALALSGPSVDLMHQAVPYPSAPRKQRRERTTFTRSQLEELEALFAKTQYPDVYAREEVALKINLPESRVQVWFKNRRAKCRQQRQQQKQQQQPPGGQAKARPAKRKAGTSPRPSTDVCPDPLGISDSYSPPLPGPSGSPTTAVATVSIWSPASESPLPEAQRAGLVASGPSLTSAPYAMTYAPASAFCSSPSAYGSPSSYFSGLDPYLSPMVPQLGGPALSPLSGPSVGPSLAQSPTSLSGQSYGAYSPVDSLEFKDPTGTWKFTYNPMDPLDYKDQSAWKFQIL
In the case of TCAGTA, the binding signal is 1.07 fold enrichment (6-mer frequency, TF over GST control).
On the same count and under the same terms, to AAAGTC belongs 1.01 fold enrichment (6-mer frequency, TF over GST control); to ATAACG, 1 fold enrichment (6-mer frequency, TF over GST control).
On to TCTGAG, for which the binding signal was 1.04 fold enrichment (6-mer frequency, TF over GST control).
Same read-out and setting: to GATTGA belongs 1.11 fold enrichment (6-mer frequency, TF over GST control); to AGGTAA, 1.14 fold enrichment (6-mer frequency, TF over GST control); to GCGTTA, 1.06 fold enrichment (6-mer frequency, TF over GST control).
On to AAGCCA, for which the binding signal is 1.12 fold enrichment (6-mer frequency, TF over GST control).

The next assay addresses ETV1 (Homo sapiens, UniProt P50549 1-477). Described as above. The conditions noted are these: protein: recombinant; tags: N-terminal GST; dsDNA, one strand shown. The gist of the method: as §1
As for CAACGG, the binding signal is 1.01 fold enrichment (6-mer frequency, TF over GST control).
Same read-out and setting: next, GTGCAA: 1.05 fold enrichment (6-mer frequency, TF over GST control).
Still for that read-out and setting: next, GTTGCC: 1.05 fold enrichment (6-mer frequency, TF over GST control); GCCACA: 1.08 fold enrichment (6-mer frequency, TF over GST control); CCACCA: 1.02 fold enrichment (6-mer frequency, TF over GST control).
On the same count and under the same terms, next, TGAACG: 1.02 fold enrichment (6-mer frequency, TF over GST control); AGGTAA: 1.02 fold enrichment (6-mer frequency, TF over GST control).
For the sequence GATACC, the binding signal is 1 fold enrichment (6-mer frequency, TF over GST control).
